GSTO1 inh: counter-screen for RBBP9 inhibitors: inhibitors of human GSTO1 | recombinant GSTO1, activity-based probe fluorescence polarization | inhibition, % at 5.96 µM | 300,000 tested, 1.1% active;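 active means inhibition above the campaign mean inhibition plus 3 SD, cut at about 35% in these data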
Target sequence (P78417 whole entry, looked up): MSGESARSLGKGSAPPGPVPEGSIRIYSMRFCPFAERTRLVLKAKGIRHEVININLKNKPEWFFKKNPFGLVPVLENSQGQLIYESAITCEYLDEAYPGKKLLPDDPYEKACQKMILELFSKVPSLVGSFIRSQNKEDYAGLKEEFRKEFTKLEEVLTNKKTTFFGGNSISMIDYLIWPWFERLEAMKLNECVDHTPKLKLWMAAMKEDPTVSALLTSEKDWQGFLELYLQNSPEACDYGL
LYPLA1 inh: counter-screen for PME1 inhibitors: inhibitors of human LYPLA1; O75608; recombinant LYPLA1, FP-Rh probe fluorescence polarization; 320,000 tested, 0.16% active; inhibition, % at 5.9 µM;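 active means inhibition above the mean of all tested compounds plus 3 SD, set per campaign, cut at about 14% in these data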;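 further: inhibitors block serine hydrolase probe labeling of LYPLA1 so polarization falls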
LYPLA2 inh: blocks human lysophospholipase 2, a PME1 counter-screen; recombinant LYPLA2, FP-Rh probe fluorescence polarization; inhibition, % at 5.9 µM; O95372; 320,000 tested, 0.38% active;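 active means inhibition above the screen-wide mean plus 3 SD, limit set per campaign, cut at about 26% in these data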
PAD4 inh: PAD4 (human) enzyme inhibition; Q9UM07; recombinant PAD4, RCA probe fluorescence polarization; inhibition, % at 6.36 µM; 330,000 tested, 0.41% active;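 active means percent inhibition above a cutoff equal to the mean of all tested compounds plus 3 SD, cut at about 15% in these data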
Fam108B inh: blocks mouse Fam108B hydrolase in RBBP9 counter-screen | inhibition, % at 9.51 µM | recombinant Fam108B, FP-Rh probe fluorescence polarization | 300,000 tested, 0.33% active;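 active means inhibition above the screen mean inhibition plus 3 SD, computed separately per campaign, cut at about 18% in these data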;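 further: inhibitors lower polarization as less probe binds the enzyme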
PME-1 primary: blocks human protein phosphatase methylesterase 1; recombinant PME-1, FP-Rh probe fluorescence polarization; inhibition, % at 5.9 µM; 320,000 tested, 0.53% active;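 active means inhibition above the campaign mean of all compounds plus 3 SD, cut at about 26% in these data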;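 further: competitive labeling of PME-1 active site by serine hydrolase directed probe; inhibitors block probe labeling so polarization falls and inhibition rises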
Target sequence (Q9Y570 whole entry, looked up): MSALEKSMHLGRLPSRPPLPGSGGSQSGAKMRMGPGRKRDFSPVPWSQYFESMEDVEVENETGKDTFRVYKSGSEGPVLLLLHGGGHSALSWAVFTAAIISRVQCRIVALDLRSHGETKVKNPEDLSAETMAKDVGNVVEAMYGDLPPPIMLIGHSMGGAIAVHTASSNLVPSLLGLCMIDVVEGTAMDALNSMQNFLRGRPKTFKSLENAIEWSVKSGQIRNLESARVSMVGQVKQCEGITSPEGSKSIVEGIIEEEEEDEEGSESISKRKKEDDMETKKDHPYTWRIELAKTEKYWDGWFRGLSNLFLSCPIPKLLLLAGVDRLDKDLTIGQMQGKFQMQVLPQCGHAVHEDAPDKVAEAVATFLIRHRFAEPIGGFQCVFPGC
LYPLA1 confirm: LYPLA1 (human) inhibition, confirmation counter-screen; recombinant LYPLA1, FP-Rh probe fluorescence polarization; inhibition, % at 5.9 µM; shares compounds with LYPLA1 inh; 480 tested, 69% active;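 active means mean inhibition across replicates above the hit cutoff set in the primary screen, cut at about 15% in these data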;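 further: loss of FP-Rh probe labeling of LYPLA1 seen as lower polarization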
LYPLA2 confirm: counter-screen for PME1 inhibitors: confirmation of human LYPLA2 inhibitors. shares compounds with LYPLA2 inh. recombinant LYPLA2, FP-Rh probe fluorescence polarization. inhibition, % at 5.9 µM. 1,100 tested, 72% active;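 active means mean inhibition across replicates above the hit cutoff set in the primary screen, cut at about 26% in these data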;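 further: blocked labeling of the enzyme by serine hydrolase FP-Rh probe lowers polarization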
LYPLA2 gel ABPP: blocks human acyl-protein thioesterase 2 in gel ABPP; shares compounds with LYPLA2 inh; rhLYPLA2 in mouse brain proteome, gel ABPP FP-Rh; inhibition, % at 20 µM; 150 tested, 30% active;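 active means inhibition of LYPLA2 enzyme probe labeling above about 50%, limit read from the data; inactive means inhibition below that limit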;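 further: loss of FP-Rh probe labeling of the LYPLA2 gel band measured as band density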
Large screens that a line does not name were inactive (follow-up assays come after a bar, where shown). This is a sample that favours compounds with a hit; in the whole collection about 1.8% have one here.

N#Cc1ccc2[nH]cc(CCO)c2c1	none
Cc1ccc(NC(=O)/C(=C\c2ccc([N+](=O)[O-])cc2)NC(=O)c2ccccc2)cc1	none
CCOCCCNC(=O)CCc1nnc2n(CCC(C)C)c(=O)c3ccccc3n12	none
Cc1c(Br)c([N+](=O)[O-])nn1CC(=O)Nc1ccc(Cc2ccncc2)cc1	LYPLA1 inh 23.4, LYPLA2 inh 59.0 | LYPLA1 confirm 34.6 | LYPLA2 confirm 66.7
NS(=O)(=O)c1ccc(CCNC(=O)c2cc([N+](=O)[O-])ccc2N2CCCCC2)cc1	LYPLA1 inh 78.2, LYPLA2 inh 30.0 | LYPLA1 confirm 77.3 | LYPLA2 confirm inactive
O=C(NCCc1ccc(Cl)cc1)c1cc(-c2ccccn2)nc2ccccc12	none
N#Cc1c(NC(=O)/C=C/C(=O)O)sc2c1CCN(Cc1ccccc1)C2	none
C[C@H](CO)N1C[C@H](C)[C@@H](CN(C)S(=O)(=O)c2cn(C)cn2)Oc2ccc(NC(=O)Cn3cnnn3)cc2C1=O	none (no result: GSTO1 inh, LYPLA1 inh, LYPLA2 inh, Fam108B inh, PME-1 primary)
Cc1ccc2c(c1)c1nc3ccccc3nc1n2C	none
O=C(c1cc(COc2cccc(C(F)(F)F)c2)on1)N1CCC(Oc2cccnc2)CC1	LYPLA1 inh 39.6, LYPLA2 inh 34.7 | LYPLA1 confirm 50.2 | LYPLA2 confirm 37.7
Cc1ccc2sc(NNC(=O)c3cc(-c4cccs4)nc4ccccc34)nc2c1C	none
CC(=O)c1ccc(N2CCN(C(=O)c3ccc(C(=O)c4ccccc4)cc3)CC2)cc1	LYPLA1 inh 20.6, LYPLA2 inh 55.4 (no result: GSTO1 inh, Fam108B inh) | LYPLA1 confirm 36.0 | LYPLA2 confirm 64.9
O=C(CCN1CCN(c2ccc([N+](=O)[O-])cc2)CC1)c1ccc(Cl)cc1	LYPLA1 inh 37.1, LYPLA2 inh 72.5 | LYPLA1 confirm 47.3 | LYPLA2 confirm 78.9
COC(=O)C1(CC2CC(c3cccc(Br)c3)=NO2)CCN(C(=O)OC(C)(C)C)CC1 (stereo not drawn)	LYPLA1 inh 23.5 | LYPLA1 confirm 30.8
NC(=O)C1=C[C@H](c2ccc(C(F)(F)F)cc2)C[C@H](OCc2ccc(CO)cc2)O1	LYPLA1 inh 29.8 | LYPLA1 confirm 34.5
N#Cc1c(N)nc(SCc2ccncc2)c(C#N)c1-c1cccs1	LYPLA1 inh 39.1, LYPLA2 inh 41.9 | LYPLA1 confirm 40.5 | LYPLA2 confirm 43.0
CC1(C)Cc2cccc(OCC(=O)Nc3cc(S(C)(=O)=O)ccc3Cl)c2O1	none (no result: GSTO1 inh, Fam108B inh)
Cc1ccccc1N=Nc1ccc(O)c2ncccc12	none
COC(=O)c1cnn(-c2ccccc2)c1/C=N/NC(=S)Nc1ccccc1	none
O=C(COC(=O)CNC(=O)c1ccccc1)NCCc1ccccc1	none
Cc1ccc(C)c(C(=O)CCC(=O)N2CCN(c3cccc(C(F)(F)F)c3)CC2)c1	LYPLA1 inh 37.5, LYPLA2 inh 56.9 (no result: GSTO1 inh, Fam108B inh) | LYPLA1 confirm 44.1 | LYPLA2 confirm 64.1
O=C1N=C(N2CCN(Cc3ccccc3)CC2)S/C1=C/c1cccs1	LYPLA1 inh 25.1, LYPLA2 inh 46.8 | LYPLA1 confirm 35.6 | LYPLA2 confirm 55.4
O=C(O)c1ccc2c(c1)C(=O)N(CCCCCCCN1C(=O)c3ccc(C(=O)O)cc3C1=O)C2=O	LYPLA1 inh 68.8, LYPLA2 inh 47.2 | LYPLA1 confirm 73.4 | LYPLA2 confirm 47.6
O=C(CCCCCN1C(=O)c2ccccc2C1=O)Nc1ccc(S(=O)(=O)N2CCCCC2)cc1	LYPLA1 inh 26.4, LYPLA2 inh 41.8 | LYPLA1 confirm 29.7 | LYPLA2 confirm 41.5
CN(c1ccc(OCC(=O)N2CCC(C(N)=O)CC2)cc1)S(=O)(=O)c1cccs1	none
CC(=O)c1sc(NC(=O)C2CCN(C(=O)c3ccccc3C)CC2)nc1-c1ccccc1	LYPLA1 inh 24.7, LYPLA2 inh 26.8 | LYPLA1 confirm 32.4 | LYPLA2 confirm inactive
Cc1ccc(S(=O)(=O)N2CCN(C(=O)COC(=O)CSc3ccccc3)CC2)c(C)c1	none
O=C(Cc1ccccc1)N1CCC(c2nc(-c3ccc(F)cc3)no2)CC1	LYPLA1 inh 16.6 | LYPLA1 confirm inactive
O=C(COc1ccc(Br)cc1)Nc1ccc(Cc2ccncc2)cc1	LYPLA1 inh 23.1, LYPLA2 inh 29.6 | LYPLA1 confirm 25.2 | LYPLA2 confirm inactive
O=C1Cc2ccccc2C(c2ccc(Br)cc2)N1 (stereo not drawn)	LYPLA1 inh 21.5, LYPLA2 inh 30.4 | LYPLA1 confirm 28.6 | LYPLA2 confirm 26.9
COc1ccccc1N=Cc1c(C)[nH]n(-c2ccc(C)cc2C)c1=O	none
C/C(=N\NC(=O)c1nnn(-c2nonc2N)c1-c1cccs1)c1ccncc1	LYPLA1 inh 25.3 | LYPLA1 confirm inactive
COc1cc(/C=N/NC(=O)Nc2ccccc2)ccc1OC(C)=O	none
CC(C)NC[C@@H](O)COc1ccc(CC(N)=O)cc1	none
COC(=O)C1CCN(C(=O)COC(=O)c2cccc(NS(=O)(=O)c3ccccc3)c2)CC1	none
NC(=O)c1cc(S(=O)(=O)NCc2cccc(Br)c2)cs1	LYPLA1 inh 15.0 | LYPLA1 confirm inactive
CC1Cc2cc(S(=O)(=O)N3CCC(C(=O)N(C)Cc4ccco4)CC3)ccc2N1C(=O)C1CCC1 (stereo not drawn)	LYPLA1 inh 19.2 | LYPLA1 confirm 28.8
O=C(CSc1cccc2cccnc12)N/N=C/c1cccc(O)c1	none
Cc1cccc(OCCC(=O)N(C)CC(=O)Nc2cccc3ccccc23)c1	none
Cc1cc2oc(=O)cc(CN3CCN(C/C=C/c4ccccc4)CC3)c2cc1O	LYPLA1 inh 20.4 | LYPLA1 confirm 18.3
O=C(CN1CCN(c2ccccn2)CC1)Nc1cc(C(F)(F)F)ccc1Cl	LYPLA1 inh 53.9 | LYPLA1 confirm 54.9
COc1ccc(CN2CCN(C(=O)Cn3nc(C(=O)O)c4ccccc4c3=O)CC2)cc1F	LYPLA1 inh 16.8, LYPLA2 inh 57.1 | LYPLA1 confirm 15.0 | LYPLA2 confirm 63.0 | LYPLA2 gel ABPP inactive
Cc1ccc2cc(CN(C)C(=O)C3CCCO3)c(=O)[nH]c2c1 (stereo not drawn)	none
CC(=O)Nc1ccc(NC(=O)Cn2nc([N+](=O)[O-])c(Br)c2C)cc1	none
CCCOc1cc(N(CC)CC)ccc1/C=C(/C#N)c1nc2ccc(C)cc2[nH]1	none
O=C(NC1CCC(Oc2ccc(C(=O)O)cc2)CC1)NC12CC3CC(CC(C3)C1)C2 (stereo not drawn)	none (no result: GSTO1 inh, Fam108B inh)

Compound activity as filed in PubChem BioAssay.
